In PubChem BioAssay (NCI) one finds growth data, which are given here for eight molecules.

Among the test systems are HCT-15 colon; HT29 colon; SNB-75 CNS; SNB-19 CNS; U251 CNS; PC-3 prostate; SK-MEL-5 melanoma; UACC-62 melanoma; LOX IMVI melanoma; SK-MEL-28 melanoma; SK-MEL-2 melanoma; EKVX NSCLC; SN12C renal; UO-31 renal; TK-10 renal; ACHN renal; A498 renal; CCRF-CEM leukemia; MOLT-4 leukemia; SR leukemia.
Experiment in all cases: NCI-60 one-dose screen, 48 h (100 = growth as untreated, 0 = no growth, -100 = all killed)
What all share (conditions): 10 µM unless noted

SMILES strings stand for the structures. About 83,000 compounds went through this panel and 20% of them were active in at least one assay; those are over-represented in the sample as a whole.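 Interpretation: 100, growth as untreated; towards 0, rising growth inhibition; 0, no net growth; 0 to -100, cell death. Compounds scoring below 10 were considered active.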 A number with no mark means an inactive call. Calls of active or inactive are those of the source.

For `FC(F)(F)c1ccc2c(Nc3cccc(C4CC(c5ccccc5)=NN4c4ccc(Cl)cc4)c3)ccnc2c1` (stereo not given), the growth with HCT-15 colon is 5.61% (active); in the assay on HT29 colon it was 19%; in the assay on SNB-75 CNS it was 70%; in the assay with SNB-19 CNS it was 41.4%; in the assay on U251 CNS it was 29.3%; in the assay with PC-3 prostate, 34%. The growth with SK-MEL-5 melanoma is 75.1%; in the assay with UACC-62 melanoma, 49.4%; in the assay on LOX IMVI melanoma, -53.9% (active); with SK-MEL-28 melanoma, 48.6%; with SK-MEL-2 melanoma it was 87.2%; in the assay on EKVX NSCLC, 82.6%. Also, the growth was 37.7% in the assay with SN12C renal; 35.9% in the assay with UO-31 renal; 82.3% in the assay with TK-10 renal; 73.3% with ACHN renal; 66.3% with A498 renal; 3.45% (active) in the assay on CCRF-CEM leukemia. Moreover, the growth is 4.86% (active) with MOLT-4 leukemia and -10.9% (active) in the assay on SR leukemia.
In the case of `CCOC(=O)/C=C1\SC(=Nc2ccc(C#N)cc2)N(CCN2C(=O)/C(=C/C(=O)OCC)SC2=Nc2ccc(C#N)cc2)C1=O`, the growth was 2.58% (active) with HCT-15 colon; 15.7% with HT29 colon; 53.6% with SNB-75 CNS; 28.2% in the assay with SNB-19 CNS; -7.96% (active) in the assay with U251 CNS; 39.6% with PC-3 prostate. Further, the growth is 58.8% with SK-MEL-5 melanoma; 33.6% in the assay on UACC-62 melanoma; 0.0355% (active) with LOX IMVI melanoma; 97% in the assay with SK-MEL-28 melanoma; 80.8% with SK-MEL-2 melanoma; 35.2% in the assay on EKVX NSCLC. The growth with SN12C renal is 24.2%; in the assay on UO-31 renal it was 56.6%; in the assay on TK-10 renal, 87.4%; with ACHN renal, 78.6%; in the assay with A498 renal, 63.7%; with CCRF-CEM leukemia, 1.57% (active). The growth with MOLT-4 leukemia was 9.39% (active); in the assay on SR leukemia it was 1.69% (active).
Regarding `Cc1cc(NC(=O)CNc2nc(Oc3ccc(F)cc3)nc(-c3ccc(F)cc3)n2)ccc1Cl`, the growth in the assay with HCT-15 colon is 102%; in the assay with HT29 colon, 94%; in the assay on SNB-75 CNS, 87.8%; with SNB-19 CNS it was 100%; in the assay on U251 CNS, 98.4%; in the assay on PC-3 prostate, 89.1%. The growth with SK-MEL-5 melanoma is 99.1%; in the assay with UACC-62 melanoma, 97.5%; in the assay with LOX IMVI melanoma, 96.1%; in the assay on SK-MEL-28 melanoma it was 109%; in the assay on SK-MEL-2 melanoma, 103%; in the assay on EKVX NSCLC, 98.6%. Further, the growth is 100% in the assay with SN12C renal; 97% in the assay with UO-31 renal; 96.5% with TK-10 renal; 112% in the assay with ACHN renal; 89.3% with A498 renal; 95.3% in the assay on CCRF-CEM leukemia. The growth with MOLT-4 leukemia was 80.1%; in the assay with SR leukemia it was 85.2%.
As for `CC1(C)[C@@H](O)CC[C@]2(C)[C@H]3CC[C@@H]4[C@H]5[C@H](c6cn(-c7ccccc7)nn6)CC[C@]5(CO)CC[C@@]4(C)[C@]3(C)CC[C@@H]12`, the growth with HCT-15 colon was 88.8%; in the assay on HT29 colon it was 84.7%; with SNB-75 CNS, 81.9%; with SNB-19 CNS it was 93.1%; with U251 CNS it was 89.6%; in the assay on PC-3 prostate it was 52.8%. For the same molecule, the growth with SK-MEL-5 melanoma is 83.7%; in the assay on UACC-62 melanoma it was 79.6%; in the assay on LOX IMVI melanoma, 95.6%; with SK-MEL-28 melanoma, 88.7%; with SK-MEL-2 melanoma, 92.4%; in the assay on EKVX NSCLC, 88%. Also, the growth in the assay with SN12C renal was 90%; in the assay on UO-31 renal, 79.9%; in the assay with TK-10 renal it was 98.4%; in the assay with ACHN renal, 84.4%; in the assay on A498 renal it was 87.6%; in the assay on CCRF-CEM leukemia, 94.4%. Also, the growth is 67.7% in the assay with MOLT-4 leukemia and 64.7% with SR leukemia.
As to `Nc1ccccc1NC(=O)c1ccc(CSc2nc(N3CCOCC3)c3cccn3n2)cc1`, the growth with HCT-15 colon was 20.1%; with HT29 colon, 0.895% (active); in the assay with SNB-75 CNS, 20.3%; with SNB-19 CNS, 32.7%; in the assay on U251 CNS, 2.15% (active); in the assay with PC-3 prostate, 23.1%. In addition, the growth with SK-MEL-5 melanoma was -41.1% (active); in the assay on UACC-62 melanoma, -31.9% (active); in the assay with LOX IMVI melanoma, -38.6% (active); with SK-MEL-28 melanoma, 16.3%; in the assay with SK-MEL-2 melanoma, -28.9% (active); in the assay with EKVX NSCLC, 25.8%. In addition, the growth is 16.6% with SN12C renal; -24.8% (active) with UO-31 renal; -10.7% (active) in the assay with TK-10 renal; 16.3% with ACHN renal; -12.1% (active) in the assay on A498 renal; 5.4% (active) in the assay on CCRF-CEM leukemia. Besides, the figures for the growth with MOLT-4 leukemia and in the assay with SR leukemia were 1.08% (active) and 13.4%, respectively.
Regarding `O=C(O)c1cc(N=Nc2ccc(-c3ccc(N=Nc4c(S(=O)(=O)O)cc5ccc(Nc6ccccc6)cc5c4O)cc3)cc2)ccc1O`, the growth with HCT-15 colon is 100%; in the assay on HT29 colon, 99.9%; with SNB-75 CNS it was 85.2%; in the assay on SNB-19 CNS it was 102%; in the assay with U251 CNS, 103%; in the assay with PC-3 prostate, 96.4%. For the same molecule, the growth was 106% with SK-MEL-5 melanoma; 93.7% in the assay with UACC-62 melanoma; 95.6% in the assay on LOX IMVI melanoma; 107% in the assay on SK-MEL-28 melanoma; 93.8% in the assay on SK-MEL-2 melanoma; 101% with EKVX NSCLC. The growth with SN12C renal is 98.7%; in the assay with UO-31 renal, 81.3%; in the assay with TK-10 renal it was 106%; with ACHN renal, 102%; in the assay with A498 renal it was 99.4%; in the assay with CCRF-CEM leukemia, 101%. In addition, the figures for the growth in the assay with MOLT-4 leukemia and in the assay with SR leukemia were 97.9% and 105%, respectively.
For `COc1ccc(/C(=N\O)c2cc(C)c(OC)c(C)c2)cc1O`, the growth with HCT-15 colon is 16.3%; in the assay on HT29 colon, -8.4% (active); in the assay on SNB-75 CNS it was 38.4%; in the assay on SNB-19 CNS, 29.8%; in the assay on U251 CNS, 22.1%; with PC-3 prostate, 37.6%. For the same molecule, the growth in the assay on SK-MEL-5 melanoma is -7.18% (active); in the assay with UACC-62 melanoma it was 35.3%; in the assay with LOX IMVI melanoma, 24.2%; in the assay on SK-MEL-28 melanoma, 55.4%; in the assay with SK-MEL-2 melanoma it was 37.6%; with EKVX NSCLC, 51.7%. Moreover, the growth in the assay on SN12C renal was 39.4%; in the assay on UO-31 renal, 51.6%; in the assay on TK-10 renal, 72%; with ACHN renal, 31.7%; in the assay with A498 renal, 6.79% (active); in the assay with CCRF-CEM leukemia, 7.8% (active). The figures for the growth in the assay with MOLT-4 leukemia and in the assay on SR leukemia were 13.8% and 10.3%, respectively.
Regarding `CCCS(=O)(=O)Nc1ccc(F)c(C(=O)c2c[nH]c3ncc(-c4ccc(OCCCC5CCCCN5)nc4)cc23)c1F` (stereo not given), the growth in the assay on HCT-15 colon was 102%; with HT29 colon, 2.79% (active); with SNB-75 CNS it was 19.4%; in the assay with SNB-19 CNS it was 77.5%; with U251 CNS, 61.2%; in the assay on PC-3 prostate, 53%. Besides, the growth in the assay on SK-MEL-5 melanoma is 44.7%; with UACC-62 melanoma it was -22% (active); with LOX IMVI melanoma it was 32.8%; in the assay on SK-MEL-28 melanoma, -1.65% (active); in the assay with SK-MEL-2 melanoma, 58.5%; in the assay with EKVX NSCLC it was 89.7%. The growth with SN12C renal is 62.5%; in the assay with UO-31 renal it was 102%; in the assay on TK-10 renal, 81.2%; in the assay on ACHN renal, 92.3%; with A498 renal, 64.8%; with CCRF-CEM leukemia it was 56.5%. The growth in the assay on MOLT-4 leukemia and in the assay on SR leukemia was 43.1% in each case.
